A selection: hits, their analogues and other compounds. The true share with any hit is near 8.7%.
VACV Venus inh – vaccinia inhibition (Venus reporter) | Potency, µM (top dose mostly 36.5 µM), for the others: top-dose activity change, negative = inhibition, actives largely listed as inhibitors | AID 720580 | 330,000 tested, 0.46% active | Vaccinia virus Venus reporter expression, fluorescence; calls by dose curve; tested in A549 cells; further: nearly all actives have a fitted effect of over 30% in size
Pf growth 48h – P. falciparum growth inhibition at 48 hours (one generation). P. falciparum luciferase growth in erythrocytes, 48 h. Potency, µM (titrated, usually from 28.7 µM), for inactives: top-dose activity change, negative = inhibition, most hits filed as inhibitors. 310,000 tested, 5.9% active
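Compounds are pin-transferred into medium, infected erythrocytes (2% hematocrit, 0.1% parasitemia final) are added, and plates sit one parasite generation at 37 C in 5% CO2. Detection reagent is then added and luminescence measured.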
AMA1-RON2 inh – inhibitors of Plasmodium falciparum AMA1-RON2 interaction | AID 720542 | Potency, µM (series often up to 58.2 µM), for the others: top-dose activity change, negative = inhibition, usual class: inhibitors | AlphaScreen AMA1-biotinylated RON2 peptide binding | 360,000 tested, 0.2% active;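 further: 0% = vehicle wells and -100% = peptide control; nearly all actives have a fitted effect of over 45% in size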
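AMA1 (3D7) with his tag at 25 nM final met compounds first, then biotinylated RON2 peptide at 25 nM; detection used donor plus acceptor beads, 10 µg/mL apiece, read by AlphaScreen after 30 min at room temperature.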
Pf growth 96h – P. falciparum growth inhibition at 96 hours; AID 504834; P. falciparum luciferase reporter growth, 96 h; 320,000 tested, 6.9% active; Potency, µM (series often up to 28.7 µM), inactives show top-dose activity change, negative = inhibition, usual class: inhibitors
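Two-generation exposure (96 h) targets delayed-death phenotype. Reporter parasites carrying integrated firefly luciferase, in red cells at 2% hematocrit and 0.05% parasitemia final, kept at 37 C, 5% CO2; luminescence loss indicates inhibition.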
VACV mCherry inh – vaccinia inhibition (mCherry reporter). Vaccinia virus mCherry reporter infection, fluorescence. Potency, µM (series often up to 36.5 µM), for inactives: top-dose activity change, negative = inhibition, most hits filed as inhibitors. 310,000 tested, 0.63% active. AID 720579; calls by dose curve; tested in A549 cells; further: nearly all actives have a fitted effect of over 35% in size
Starred values were filed as active, the others as inactive; i = inactive; ? = inconclusive; / = no result shown; [ ] = dose if it differs, or a comment. Unless noted, the call rests on the fitted dose curve; in most records, active means well fitted curve in the direction sought with a large enough effect; inconclusive means small, poorly fitted or top-dose-only effect, or another doubt; inactive means no such curve, though single readings can be large; an effect the other way counts as inactive or inconclusive. Unless noted, on the % scale 0 is the no-effect control and ±100 the full control effect; potency means the concentration at half of the fitted maximal effect.

SMILES | VACV Venus inh | Pf growth 48h | AMA1-RON2 inh | Pf growth 96h | VACV mCherry inh
OC(COc1ccc(Br)cc1)CN1CCN(c2ccccc2)CC1 (stereo not given) | / | 12% | -8% | ? | /
COc1ccc2c(C)cc(N3CCOCC3)nc2c1 | -11% | 55% | 6% | 94% | -16%
O=C(NCC(c1ccco1)S(=O)(=O)c1ccc(Cl)cc1)c1ccccc1F (stereo not given) | -8% | / | / | / | -5%
COC(=O)C1=C(C)NC2=C(C(=O)CC(C)(C)C2)C1c1ccsc1 (stereo not given) | -12% | ? | -3% | ? | /
COc1ccc(Cl)cc1NC(=O)C(=O)NCc1ccc(Cl)cc1 | 8% | / | / | / | -9%
O=C(Cn1c(-c2cccs2)cc2cc(Cl)ccc21)N1CCN(c2ccccc2F)CC1 | -16% | / | / | / | -12%
Cc1cc(C)cc(OCC(=O)Nc2c(C)ccc3nsnc23)c1 | -10% | / | / | / | -19%
O=C(c1ccc2c(c1)N(Cc1ccc(F)cc1)CCS2)N1CCN(c2ccccc2)CC1 | -12% | / | / | / | -13%
CCc1nnc(N/N=C/c2cccs2)n1N | ? | -5% | 37% | ? | 22µM*
CCc1ccc(OCC(=O)N2CCN(c3ccccc3F)CC2)cc1 | / | 17% | 8% | 6.6µM* | /
Cc1cccc(-c2nc3cc(NC(=O)C4CCCO4)ccc3o2)c1 (stereo not given) | -12% | 123% | 10% | -1% | i
CCC(=O)N1CCc2cc(CNC(=O)C(CC)c3ccccc3)ccc21 (stereo not given) | -13% | / | / | / | -14%
Cc1ccc(S(=O)(=O)Cc2nnnn2-c2ccccc2)cc1 | -12% | -4% | -4% | 6.6µM* | -13%
Cc1onc(-c2c(F)cccc2Cl)c1C(=O)N1CCc2ccccc2C1 | -17% | 5.9µM* | -2% | ? | i
CCOC(=O)c1c(C)[nH]c(C(=O)OCC(=O)Nc2cc(C)ccc2OC)c1C | -13% | -2% | -9% | 5.9µM* | -18%
COC(=O)c1c(-c2ccc(Cl)cc2)noc1N1CCN(c2cccc(C(F)(F)F)c2)CC1 | -2% | / | / | / | -3%
CCOc1cccc(OCCCCn2cnc3ccccc3c2=O)c1 | 9% | -9% | -21% | -13% | i
Cc1oc2c(c1C(=O)c1ccccc1)C(=O)C(=O)c1ccccc1-2 | ? | 9.3µM* | ? | 13µM* | /
CN(C)c1ccc2ccc3cccc4ccc1c2c34 | 10% | / | / | / | i
COc1cccc(CN2CCNC(=O)C2CC(=O)NCCn2ccc3ccccc32)c1OC (stereo not given) | / | 12µM* | 7% | ? | /
Cc1ccc(C(=O)NCCC(=O)NCc2ccco2)cc1 | / | 28% | -5% | 10µM* | /
O=C1NC2CCc3nc4ccccc4c(=O)n3C2=Nc2ccccc21 (stereo not given) | -2% | 28% | 6% | 12µM* | -5%
COC(=O)c1cc(CNC(=O)c2ccc(N(C)C)cc2)cc(NC(=O)c2ccccc2Cl)c1 | 0% | / | / | / | -3%
C/C(=N/NS(=O)(=O)c1cccc([N+](=O)[O-])c1)c1ccc2c(c1)OCO2 | -4% | 21% | -16% | 0.83µM* | i
Cc1ccc(S(=O)(=O)N2CCC(=O)N(C(COCc3ccc(C(F)(F)F)cc3)Cc3ccccc3)CC2)cc1 (stereo not given) | -26% | ? | -1% | 7.4µM* | -10%
SMILES | VACV Venus inh | Pf growth 48h | AMA1-RON2 inh | Pf growth 96h | VACV mCherry inh
CS(=O)(=O)OCC(O)C(O)COS(C)(=O)=O (stereo not given) | / | -11% | / | -16% | /
CC[N+]1(C)[C@@H]2CC[C@H]1CC(OC(=O)[C@H]1CCC(C(=O)OC3C[C@H]4CC[C@@H](C3)[N+]4(C)CC)(c3ccccc3)c3ccccc31)C2 (stereo not given in full) | -10% | 10µM* | -7% | 8.3µM* | -17%
CC(=O)C1C(c2cccc(F)c2)NC(=O)NC1(O)C(F)(F)F (stereo not given) | 0% | -4% | 1% | 4.7µM* | -6%
O=C(Nc1c(Cl)cc(Cl)cc1C(=O)NCc1cccnc1)c1ccc(Cl)cc1Cl | 3% | 1.5µM* | -1% | 18% | /
Cc1nnc(N/N=C/c2cccc(C(F)(F)F)c2)n1N | 2% | -4% | 100% | 15µM* | -14%
CCCCCOc1ccc(C(=O)OC(C)C(=O)NCc2ccco2)cc1 (stereo not given) | / | ? | -18% | 13µM* | /
CC(NC(=O)c1ccc(-c2ccccc2)cc1)C(c1ccccc1)N1CCOCC1 (stereo not given) | / | 7.4µM* | -1% | 10µM* | /
c1ccc(C2=Nn3c(Cn4nnc5ccccc54)nnc3SC2)cc1 | -9%[7.34 µM] | -18% | -15% | -16% | i[7.34 µM]
Oc1[nH]c2ccccc2c1N=Nc1nc(Nc2ccccc2)nc(N2CCOCC2)n1 | / | 6.6µM* | 4% | ? | /
CCCc1nnc(SCc2cc(=O)c3c(C)cc(C)cc3[nH]2)n1C | -10% | / | / | / | 0%
Nc1cc(C(=O)O)c(N)c2c1C(=O)c1ccccc1C2=O | -16% | ? | 18µM* | ? | ?
Cc1cccc(Cn2c(COc3ccccc3)nc3ccccc32)c1 | -2% | / | / | / | 6%
COc1ccccc1Cn1c(SCC(=O)C(C)(C)C)nc2cc(C(=O)N3CCC4(CC3)OCCO4)ccc2c1=O | / | 5.9µM* | / | ? | /
CCN1CCC(CNCc2cn(-c3ccc(OC)cc3)nc2-c2ccccc2Cl)C1 (stereo not given) | -20% | 2.1µM* | -8% | ? | ?
CC(C)CNC(=O)COC(=O)C1c2ccccc2Oc2ccccc21 | -19% | 24% | -8% | 0% | -5%
Cc1cc(C)cc(NC(=O)CN(C)S(=O)(=O)c2ccc3c(c2)CCC(=O)N3)c1 | 2% | / | / | / | -15%
COc1ccc(CSc2nnc(Cc3sc(-c4ccccc4)nc3-c3ccccc3)o2)cc1 | -13% | 12µM* | 17% | 2.1µM* | i
C(=N\Nc1ccc2nncn2n1)/c1ccccn1 | ? | -75% | 74% | 9.3µM* | ?
NC(=O)C(OC(=O)CNC(=O)C1CCCCC1)c1ccccc1 (stereo not given) | 11% | / | / | / | -13%
CCOC(=O)c1sc2nc(C)nc(NCc3ccc(Cl)cc3)c2c1C | -25% | 9.3µM* | 6% | ? | -19%
Cc1ccc(-n2ncc(C(=O)NCc3ccc4c(c3)OCO4)c2C2CCN(C(=O)OC(C)(C)C)CC2)c(C)c1 | -23% | / | / | / | -25%
Cc1ccc(S(=O)(=O)N2CCCc3cc(NS(=O)(=O)c4ccc(F)cc4)ccc32)cc1 | -9% | / | / | / | -11%
CC1CCC(C(=O)NC(C(=O)OCC(=O)c2ccccc2)C(C)C)CC1 (stereo not given) | -12% | / | / | / | -14%
COc1cccc(-c2c(C(=O)N/N=C/c3ccc(C)s3)nnn2-c2nonc2N)c1 | / | 10µM* | 13% | 4.1µM* | /
Cc1ccc(C(=O)Nc2ccccc2C(=O)NCc2ccccc2)cc1 | -21% | ? | 7% | ? | -10%

Assay outcomes as filed in PubChem.
